Assay [1] can be described thus: qHTS assay to identify small molecule agonists of the RXR signaling pathway - cell viability counter screen (AID 1159529). Further: nearly all actives have a fitted effect of over 50% in size. Further: potency means the concentration at half of the fitted maximal effect. In short, it runs like this:
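Luminescence from CellTiter-Glo (30 min, RT) measured viability in the same wells as the beta-lactamase reporter readout. Cells: GeneBLAzer RXR-alpha HEK 293T, 2% charcoal-stripped FBS. Compound exposure 16 hr, 37 C.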

A short description of assay [2]: qHTS assay to identify small molecule antagonists of the retinoid acid receptor (RAR) signaling pathway - cell viability counter screen (AID 1159551). Further: nearly all actives have a fitted effect of over 35% in size. Further: potency means the concentration at half of the fitted maximal effect. In short, it runs like this:
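Following overnight attachment, C3RL4 reporter cells received DMSO-dissolved compounds and then retinol (1 uM final). Six hours later at 37 C, ATP content was measured by CellTiter-Glo luminescence.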

Assay [3] can be described thus: qHTS assay to identify small molecule antagonists of the retinoic acid receptor (RAR) signaling pathway (AID 1159552; further: nearly all actives have a fitted effect of over 50% in size). In short, it runs like this:
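Luminescence from a RARE luciferase reporter in C3RL4 cells served as read-out. Cells received compounds together with 1 uM final retinol and incubated 6 hr at 37 C before detection reagent was added for 30 min at room temperature.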

Assay [4] in a line: qHTS assay to identify small molecule antagonists of the estrogen related receptor (ERR) signaling pathway from Tox21 library - cell viability counter screen (AID 1224834). Further: nearly all actives have a fitted effect of over 30% in size. Further: potency means the concentration at half of the fitted maximal effect. In short, it runs like this: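 Viability readout (CellTiter-Fluor fluorescence, 30 min at 37 C) multiplexed with the ERR assay; cells treated 17.5 h at 37 C with compounds delivered in DMSO.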
Assay [5] has as its target Luciferin 4-monooxygenase (Photinus pyralis) (UniProt P08659). The assay can be described thus: qHTS assay to identify small molecule inhibitors of firefly luciferase (AID 1224835). Further: series mostly up to about 120 µM; nearly all actives have a fitted effect of over 25% in size. In short, it runs like this:
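Inhibition of purified Photinus luciferase is measured by luminescence. Substrate levels (D-luciferin, ATP) sit at their KM values. Each compound is tested in a concentration series.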

A short description of assay [6]: qHTS assay to identify small molecule agonists of the constitutive androstane receptor (CAR) signaling pathway - cell viability counter screen (AID 1224836). Further: nearly all actives have a fitted effect of over 45% in size. Further: potency means the concentration at half of the fitted maximal effect. In short, it runs like this:
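Viability read-out: CellTiter-Fluor fluorescence after 23 h compound exposure at 37 C/5% CO2 in double-stable HepG2-CYP2B6-hCAR cells, with PK11195 present at 0.75 uM final; compounds tested in 15-point titration.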

Assay [7] is described as follows: qHTS assay to identify small molecule antagonists of the estrogen related receptor signaling pathway with the pleiotropic PPARgamma coactivator (PGC) from Tox21 10K library - cell viability counter screen (AID 1224840; active means well fitted cell-killing curve with a large enough effect in the repeat runs, not every such curve was filed as active; further: nearly all actives have a fitted effect of over 40% in size; further: potency means the concentration at half of the fitted maximal effect). In short, it runs like this:
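Compounds in DMSO, alongside positive and negative controls, were pinned onto PGC/ERR cells (2,000 per well). Exposure lasted 17.5 hours at 37 C, followed by a 30-minute CellTiter-Fluor incubation and fluorescence reading.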

A short description of assay [8]: qHTS assay to identify small molecule antagonists of the estrogen related receptor signaling pathway with the pleiotropic PPARgamma coactivator (PGC) from Tox21 10K library (AID 1224841; call rule not given here; further: series mostly up to about 92 µM; actives are mostly falling curves and most rising ones were filed inactive; nearly all actives have a fitted effect of over 50% in size). In short, it runs like this: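 Compound exposure ran 18 hours at 37 C in PGC/ERR cells (2,000/well) that had first rested 6 hours in a 37 C/5% CO2 incubator. Luciferase activity was then detected with One-Glo after a 30-minute room-temperature step.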

Assay [9] can be described thus: qHTS assay to identify small molecule agonists of the estrogen related receptor signaling pathway with the pleiotropic PPARgamma coactivator (PGC) from Tox21 10K library (AID 1224842). Further: nearly all actives have a fitted effect of over 15% in size. In short, it runs like this: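 Luminescence from One-Glo (30 min, room temperature) measured after PGC/ERR cells had 18 h at 37 C with pinned compound (23 nL in DMSO). Cells had been seeded at 2,000 per well and pre-incubated 6 h.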

Assay [10] addresses Thyrotropin receptor (Homo sapiens) (UniProt P16473). The assay is described as follows: qHTS assay to identify small molecule agonists of the thyroid stimulating hormone receptor (TSHR) signaling pathway (AID 1224843; calls by dose curve; further: nearly all actives have a fitted effect of over 45% in size). In short, it runs like this: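 Screening of the Tox21 10K collection used HEK293 cells engineered with TSHR at 800 cells per well. After a 30-min room-temperature compound exposure, HTRF cAMP reagents were added and fluorescence recorded 1 h later.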

The nature of assay [11]: qHTS assay to identify small molecule antagonists of the constitutive androstane receptor (CAR) signaling pathway - cell viability counter screen (AID 1224837). Further: nearly all actives have a fitted effect of over 45% in size. Further: potency means the concentration at half of the fitted maximal effect. In short, it runs like this:
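Fluorescence from CellTiter-Fluor served as the viability signal. Human hepatoma HepG2 cells stably bearing hCAR and CYP2B6-2.2kb received compound plus CITCO (50 nM final) for 23 hr.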

Assay [12] addresses Nuclear receptor subfamily 1 group I member 3 (Homo sapiens) (UniProt Q14994). The assay is described as follows: qHTS assay to identify small molecule agonists of the constitutive androstane receptor (CAR) signaling pathway (AID 1224839). Further: nearly all actives have a fitted effect of over 15% in size. Further: potency means the concentration at half of the fitted maximal effect. In short, it runs like this:
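Luminescence read-out (ONE-Glo, 30 min, room temperature) from double-stable HepG2-CYP2B6-hCAR cells exposed 24 h to 15-point compound series in presence of 0.75 uM PK11195 final.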

Assay [13] shares this target. The assay is described as follows: qHTS assay to identify small molecule antagonists of the constitutive androstane receptor (CAR) signaling pathway (AID 1224838).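 Further: HepG2 cells stably expressing hCAR with CYP2B6 luciferase reporter stimulated by CITCO; nearly all actives have a fitted effect of over 40% in size.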 In short, it runs like this:
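Quantitative HTS in double-stable HepG2-CYP2B6-hCAR cells. After 4 h plating, cells get compound (15 concentrations) and CITCO at 50 nM final, incubate 24 h at 37 C, then ONE-Glo luminescence is read.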

Assay [14] is described as follows: qHTS assay to identify small molecule agonists of the retinoic acid receptor (RAR) signaling pathway (AID 1159553). In short, it runs like this: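 Cell line C3RL4, RARE luciferase reporter. Treatment: compounds in DMSO, 6 hr, 37 C, 5% CO2, after overnight plating. Detection: luminescence, 30 min RT after reagent.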

SMILES strings stand for the structures. Several values for one entry are separate records, joined by “and”; a condition that tells them apart may be missing. Equal values may be shown once. Results filed as inconclusive are left out. Values without a mark were called inactive. Activity calls are given as the source filed them. Unless noted, the call rests on the fitted dose curve; in most records, active means well fitted curve in the direction sought with a large enough effect in the repeat runs; inconclusive means weak or mixed curves; inactive means no such curve, though single readings can be large; an effect the other way counts as inactive or inconclusive.

Sequence of Thyrotropin receptor (Homo sapiens) (P16473 whole entry, looked up): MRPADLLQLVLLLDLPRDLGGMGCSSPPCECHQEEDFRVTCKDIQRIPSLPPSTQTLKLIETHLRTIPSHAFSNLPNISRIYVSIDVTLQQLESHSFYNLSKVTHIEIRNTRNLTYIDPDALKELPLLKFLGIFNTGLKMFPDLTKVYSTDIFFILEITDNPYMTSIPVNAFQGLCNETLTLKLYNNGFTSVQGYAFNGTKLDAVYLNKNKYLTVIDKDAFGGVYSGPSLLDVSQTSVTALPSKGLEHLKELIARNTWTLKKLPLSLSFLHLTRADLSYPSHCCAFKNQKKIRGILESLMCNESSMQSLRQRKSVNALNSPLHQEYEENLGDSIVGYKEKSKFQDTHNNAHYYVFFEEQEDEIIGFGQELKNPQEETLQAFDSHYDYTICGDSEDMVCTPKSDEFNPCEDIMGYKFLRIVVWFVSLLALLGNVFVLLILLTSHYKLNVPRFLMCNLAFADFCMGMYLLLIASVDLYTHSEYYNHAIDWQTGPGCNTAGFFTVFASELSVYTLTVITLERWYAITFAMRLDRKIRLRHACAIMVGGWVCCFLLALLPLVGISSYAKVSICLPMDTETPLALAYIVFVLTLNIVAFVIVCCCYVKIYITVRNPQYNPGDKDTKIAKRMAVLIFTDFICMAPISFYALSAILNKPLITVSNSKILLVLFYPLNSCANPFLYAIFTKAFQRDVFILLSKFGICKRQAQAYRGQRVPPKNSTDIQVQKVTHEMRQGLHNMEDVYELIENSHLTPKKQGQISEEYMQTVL
Sequence of Nuclear receptor subfamily 1 group I member 3 (Homo sapiens) (Q14994 whole entry, looked up): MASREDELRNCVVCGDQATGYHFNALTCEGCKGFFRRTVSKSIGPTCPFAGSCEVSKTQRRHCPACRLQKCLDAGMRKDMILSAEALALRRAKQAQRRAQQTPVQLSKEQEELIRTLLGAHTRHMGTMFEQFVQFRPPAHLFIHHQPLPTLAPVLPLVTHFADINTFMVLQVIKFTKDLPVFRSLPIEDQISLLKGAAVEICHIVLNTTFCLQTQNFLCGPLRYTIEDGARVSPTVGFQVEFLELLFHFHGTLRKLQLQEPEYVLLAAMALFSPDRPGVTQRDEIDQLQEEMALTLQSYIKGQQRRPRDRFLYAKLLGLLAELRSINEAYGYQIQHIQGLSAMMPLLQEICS
Sequence of Luciferin 4-monooxygenase (Photinus pyralis) (P08659 whole entry, looked up): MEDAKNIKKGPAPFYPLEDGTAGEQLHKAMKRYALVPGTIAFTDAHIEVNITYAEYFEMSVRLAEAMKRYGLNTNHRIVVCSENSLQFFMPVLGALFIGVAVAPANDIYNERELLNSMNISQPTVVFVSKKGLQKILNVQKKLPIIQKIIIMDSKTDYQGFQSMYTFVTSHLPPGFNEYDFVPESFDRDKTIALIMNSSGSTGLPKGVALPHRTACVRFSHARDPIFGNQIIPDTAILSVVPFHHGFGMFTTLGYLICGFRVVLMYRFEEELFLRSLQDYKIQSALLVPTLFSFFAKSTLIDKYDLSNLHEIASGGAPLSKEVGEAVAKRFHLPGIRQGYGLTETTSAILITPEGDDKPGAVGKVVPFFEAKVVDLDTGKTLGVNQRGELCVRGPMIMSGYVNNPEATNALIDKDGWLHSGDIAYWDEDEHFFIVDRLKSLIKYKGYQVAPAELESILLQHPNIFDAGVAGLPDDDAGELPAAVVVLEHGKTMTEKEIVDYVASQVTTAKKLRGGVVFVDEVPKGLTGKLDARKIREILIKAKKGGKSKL

`O=C(O)COc1cc(Cl)c(Cl)cc1Cl`: the Potency result in assay [1], in [2], in assay [3], in assay [4], in assay [5] and in assay [6] was “inactive” each time. The Potency result in assay [7], in assay [8], in assay [9] and in assay [10] was “inactive” throughout.
For `C[N+]1(CCF)[C@@H]2CC[C@H]1CC(OC(=O)C(O)(c1ccccc1)c1ccccc1)C2` (some centres undefined), the Potency entry in assay [1], in [2], in assay [4], in assay [5], in [6] and in assay [11] was “inactive” throughout. In addition, the Potency result in assay [12], in [7] and in assay [10] was “inactive” throughout.
In the case of `Cc1ncc(C[n+]2csc(CCO)c2C)c(N)n1`, the Potency entry in assay [1], in assay [2], in [3], in [4], in assay [6] and in assay [11] was “inactive” in each case. Besides, the Potency result in assay [13], in assay [12], in assay [7] and in assay [10] was “inactive” each time.
As to `CC(Cc1ccccc1)NCc1ccccc1Cl` (centres undefined), the Potency entry in assay [1], in [2], in assay [4], in [5], in [6] and in [11] was “inactive” in each case. Further, the Potency result in assay [13] and in assay [7] was “inactive” each time. The Potency in assay [12] was 26.6 µM (active).
`CC1(C)CC(=O)CC(C)(C)N1[O]`: the Potency entry in [1], in assay [2], in assay [3], in assay [4], in assay [5] and in [6] was “inactive” each time. Further, the Potency result in assay [13], in assay [12], in assay [7], in assay [8], in assay [9] and in assay [10] was “inactive” throughout.
For the compound `CC[N+]1(C)CCCC(OC(=O)C(O)(c2ccccc2)c2ccccc2)C1` (centres undefined), the Potency entry in [1], in [2], in assay [14], in assay [4], in assay [5] and in assay [11] was “inactive” in each case. The Potency result in [13], in assay [12], in assay [7] and in assay [9] was “inactive” throughout.
Take `CC(C)CCON=O`: the Potency entry in assay [1], in assay [2], in assay [3], in assay [4], in assay [5] and in [11] was “inactive” throughout. In addition, the Potency entry in assay [13], in assay [12], in [7] and in assay [10] was “inactive” throughout.
Turning to `NC(=S)c1c(Cl)cccc1Cl`, the Potency entry in assay [1], in [2], in assay [3], in assay [4], in assay [5] and in assay [11] was “inactive” in each case. Also, the Potency entry in [7] was “inactive”.
Take `SCc1ccccc1`: the Potency entry in assay [1], in assay [2], in assay [3], in assay [4], in assay [11] and in [13] was “inactive” throughout. In addition, the Potency result in [12] and in assay [7] was “inactive” each time.
As for `Cc1nc2ccccc2c(=O)n1-c1ccccc1Cl`, the Potency result in assay [1], in [2], in assay [3], in assay [5], in assay [13] and in [12] was “inactive” throughout. Moreover, the Potency entry in [8] and in assay [9] was “inactive” each time. The Potency in assay [4] is 21.2 µM (active); in [11], 16.9 µM (active).
As to `CCc1cnc(C2=NC(C)(C(C)C)C(=O)N2)c(C(=O)O)c1` (centres undefined), the Potency result in assay [1], in assay [2], in [3], in [4], in assay [5] and in assay [13] was “inactive” each time. Moreover, the Potency result in assay [7] and in [10] was “inactive” in each case.
Turning to `CCC1CCC(=O)O1` (centres undefined), the Potency result in assay [1], in assay [2], in [3], in [4], in assay [5] and in assay [6] was “inactive” each time. The Potency entry in [11], in assay [7] and in assay [10] was “inactive” each time.
Turning to `C[N+](C)(C)CCOC(=O)C(O)(c1ccccc1)c1ccccc1`, the Potency result in assay [1], in assay [2], in assay [14], in [4], in assay [5] and in [11] was “inactive” throughout. In addition, the Potency result in [7] is “inactive”.
With `COc1cc(CC#N)cc(OC)c1OC`, the Potency result in assay [1], in [2], in assay [4], in assay [5], in assay [13] and in assay [12] was “inactive” throughout. For the same compound, in assay [7], the Potency entry is “inactive”.
`O=C([O-])c1ccccn1.O=C([O-])c1ccccn1.O=C([O-])c1ccccn1.[Cr+3]`: the Potency entry in assay [1], in assay [2], in [4], in [5], in [11] and in [13] was “inactive” in each case. Moreover, in assay [7], the Potency entry was “inactive”.
As for `[Cl-].[Cl-].[Hg+2]`, the Potency is 3.08 µM (active) and 3.09 µM (active) in [1]; 27.2 µM (active) and 6.11 µM (active) in [2]; 6.08 µM (active) and 4.33 µM (active) in assay [4]; 60.8 µM (active) and 7.7 µM (active) in [6]; 60.8 µM (active) and 5.45 µM (active) in assay [11]; 15.3 µM (active) and 2.43 µM (active) in assay [7].

For the origin of these results see PubChem BioAssay (Tox21).
